# Experimental data as given in PubChem BioAssay AID2234 (The Scripps Research Institute Molecular Screening Center, 2010).
# In all, about 320,000 compounds went through this assay and about 480 (0.15%) were called active. What follows is part of a selection rich in actives, with near analogues and random picks from the rest. Values without a mark were called inactive. No stated cut-off is given here; in the data, active means inhibition above about 33%; inactive means the rest.
# Target: Lytic switch protein BZLF1 (Epstein-Barr virus (strain B95-8)) (UniProt P03206)
# Assay: Zta-DNA interaction blockers, Epstein-Barr virus – biochemical, fluorescence polarization, single concentration, counter-screen for EBNA-1 inhibitor project, primary screen (AID 2234)
# Conditions: ZTA-DNA binding, at 11 µM, hits give high values
# Chain of Lytic switch protein BZLF1 (Epstein-Barr virus (strain B95-8)) (P03206 whole entry, looked up): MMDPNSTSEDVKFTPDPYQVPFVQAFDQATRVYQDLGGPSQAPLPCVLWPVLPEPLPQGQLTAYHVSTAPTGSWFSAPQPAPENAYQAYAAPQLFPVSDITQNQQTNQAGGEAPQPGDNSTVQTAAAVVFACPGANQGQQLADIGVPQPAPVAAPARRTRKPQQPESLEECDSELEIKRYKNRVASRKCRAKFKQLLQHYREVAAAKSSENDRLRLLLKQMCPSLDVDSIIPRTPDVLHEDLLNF
row,Compound,inhibition
1,COc1cc(-c2nnc(Cn3cc(C(F)(F)F)ccc3=O)o2)cc(OC)c1OC,5.1%
2,CN(C)Cc1ccccc1C1(O)c2ccccc2CSc2ccccc21 (centres undefined),-3.19%
3,COc1ccc(/C=C/CN2CCCC(C(=O)c3cc(F)ccc3F)C2)cc1 (centres undefined),-3.1%
4,O=C(Cn1cc(C(=O)C2CC2)c2ccccc21)Nc1ccccc1Cl,14.6%
5,CCSc1sc(CC)cc1C=O,3.38%
6,FC(F)(F)c1ccc2c3n(nc2c1)CCN=C3c1ccc(Cl)cc1,0.92%
7,Cc1ccc(C(=O)O)cc1-c1ccc(/C=C2\SC(=O)N(CC(=O)Nc3ccc4c(c3)OCO4)C2=O)o1,9.2%
8,CC12c3ccccc3C(c3ccccc31)C1C(=O)N(Cc3cccnc3)C(=O)C12 (centres undefined),5.39%
9,COCCCNC(=S)N1CCN(c2nc(-c3cccc(OC)c3)cs2)CC1,0.15%
10,O=C(Cn1c(-c2ccc(Cl)cc2)noc1=O)N1CCN(c2ccccc2F)CC1,-6.32%
11,Cc1ccc(-c2nc3ccccc3[nH]2)cc1N,-1%
12,CCc1c(C)nc(N)n2c(SCC(=O)NC3CCCCC3)nnc12,-21.8%
13,C#CCOCCOCCOCCNc1nc(N2CCN(C(=O)CCCCCCCCCCNC(=O)Cn3cc(CCCCCN)nn3)CC2)nc(N2CCN(C(=O)CCCCCCCCCCNC(=O)[C@H](CO)n3cc(CCCSC)nn3)CC2)n1,24.8%
14,CCCCS(=O)c1snnc1C (centres undefined),-5.28%
15,Cc1ccc(-c2nn(-c3ccc(F)cc3)cc2C(=O)NCC(c2cccs2)N2CCOCC2)cc1 (centres undefined),2.78%
16,Cc1ccc(C(=O)NCC(c2cccs2)N(C)C)cc1S(=O)(=O)N1CCOCC1 (centres undefined),-3.98%
17,Cc1ccc(S(=O)(=O)NCc2ccc(C(=O)NC3CCC(C)CC3)cc2)cc1 (centres undefined),0.09%
18,C=CCn1c(COc2ccc(F)cc2)nnc1SCC(=O)Nc1cccc(S(N)(=O)=O)c1,3.26%
19,CC(=O)c1c(C)[nH]c(C(=O)OCC(=O)Nc2c(C)cccc2C)c1C,3.88%
20,CCC(C)C(=O)Nc1ccccc1N1CCN(c2ccc(F)cc2)CC1 (centres undefined),-25.1%
21,CC(=O)c1sc2nc(SCC(=O)N3CCCCC3)[nH]c(=O)c2c1C,-1.4%
22,CCOc1cc(C)c(S(=O)(=O)NCc2ccccn2)cc1C,12.5%
23,COc1ccc(N2CCN(C(=O)CN3C(=O)COc4ccccc43)CC2)cc1,49.2% (active)
24,COc1ccccc1-n1ccnc(SCC(=O)NC2CCCCC2)c1=O,-6.9%
25,CC(NC(=O)c1cccc2ccccc12)c1ccc2c(c1)CCCC2 (centres undefined),-9.25%
26,COc1ccc(C(=O)NCCn2nc(C)cc2C)cc1OC1CCN(C(C)=O)CC1,-1.11%
27,O=C(O)Cc1csc(NC(=O)CSc2nnnn2-c2ccc(O)cc2)n1,2.08%

row,Compound,inhibition
1,COc1ccc(C)cc1NC(=O)CN1c2cccc3cccc(c23)S1(=O)=O,-1.52%
2,N#C/C=C1\Sc2ccccc2C(=O)N1CC(=O)N1CCN(S(=O)(=O)c2ccccc2)CC1,-8.28%
3,Cc1ccc(OCC(=O)Nc2ccccc2C(=O)NC2CC2)cc1C,1.2%
4,COc1cc(C2/C(=C(\O)c3ccc4c(c3)CC(C)O4)C(=O)C(=O)N2c2nnc(C)s2)cc(OC)c1OC (centres undefined),-16.7%
5,O=C(CCCCCn1c(=S)[nH]c2ccsc2c1=O)NC1CCCCC1,10.7%
6,Cc1nc(-c2ccc(Cl)cc2)sc1C1(C)CC(c2ccccc2F)=NO1 (centres undefined),0.91%
7,Cc1cc(OC(=O)c2ccccc2Cl)ccc1N1C(=O)CCC1=O,-5.62%
8,CC(=O)N(C)c1ccc(NC(=O)C(F)(F)F)cc1,-2.47%
9,COc1ccccc1C(=O)Nc1ccc(OCC(=O)N2CCCCC2)cc1,-10.8%
10,O=C(CNS(=O)(=O)c1ccc(Br)s1)N1CCN(C(=O)c2ccco2)CC1,0.26%
11,Cc1cc(/C=N/NC(N)=O)c(C)n1C1CCCCC1,15.4%
12,CC(=O)Nc1ccc(S(=O)(=O)Oc2ccc(Br)cc2C(=S)N2CCOCC2)cc1,-23.8%
13,Cc1ccc(C(=O)c2coc3ccc(O)c(CN(C)C)c23)cc1,-9.15%
14,CCCC(C)C(=O)Nc1ccc(NC(C)=O)cc1 (centres undefined),-5.74%
15,CCCCC1N2CC3([N+](=O)[O-])CN1CC([N+](=O)[O-])(C2)C3(C)C (centres undefined),7.41%
16,C=CCn1c(SCC(=O)NC(=O)Cc2ccccc2)nc2ccccc2c1=O,-2.81%
17,Cc1cc(C(=O)OCC(=O)Nc2ccccc2Cl)c(C)o1,-1%
18,Cc1ccc(C)c(OCC(=O)NNC(=O)C2CCC2)c1,1.86%
19,C#CCOCCOCCOCCNc1nc(N2CCN(C(=O)CCCCCCCCCCNC(=O)[C@H]([C@@H](C)CC)n3cc(CCCCN=C(N)N)nn3)CC2)nc(N2CCN(C(=O)CCCCCCCCCCNC(=O)[C@H](CO)n3cc(CCCSC)nn3)CC2)n1,134% (active)
20,CCC(C)OC(=O)C(C)Oc1ccc(-c2ccccc2)cc1 (centres undefined),-16.6%
21,CN(Cc1ccco1)S(=O)(=O)c1nnc(NC(=O)c2ccccc2)s1,13.9%
22,Cc1ccc(Cc2nnc(SCC(=O)Nc3ccccc3C)[nH]c2=O)cc1,0.83%
23,COc1cc(C(=O)NNC(=O)CN2C(=O)NC3(CCCC3)C2=O)cc(OC)c1OC,7.35%
24,CCCN1CCN(C(=O)CCCNC(=O)c2ccc(Cl)cc2)CC1,1.38%
25,O=C(CCCC(=O)N(CC(=O)NC1CCCC1)Cc1ccccc1Cl)Nc1ccccn1,2.7%
26,Cc1ccccc1CN1C(=O)c2ccccc2Sc2ccc(C(=O)NCCCN3CCOCC3)cc21,5.14%
27,C#CCOCCOCCOCCNc1nc(N2CCN(C(=O)CCCCCCCCCCNC(=O)[C@H](CCCCN)n3cc(C)nn3)CC2)nc(N2CCN(C(=O)CCCCCCCCCCNC(=O)[C@H](CO)n3cc(CCCSC)nn3)CC2)n1,12.7%
